Reference: PubChem BioAssay (NCI)
Compounds without any hit were thinned out: in the full panel of roughly 83,000, 20% have a hit.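 Percent growth is the endpoint: 0 to 100 indicates growth inhibition (40 means 60% inhibition), 0 means no net growth, and negative values indicate cell death.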 A number with no mark means an inactive call. Active and inactive are the calls of the source. The calls were made as follows: active = growth percent below 10; inactive = the rest.

How the values were obtained:
Experiment in all cases: NCI-60 one-dose screen, 48 h (100 = growth as untreated, 0 = no growth, -100 = all killed)
Settings in all cases: 10 µM unless noted
SR leukemia = tested on: SR leukemia
RPMI-8226 leukemia = tested on: RPMI-8226 leukemia
OVCAR-8 ovarian = tested on: OVCAR-8 ovarian
OVCAR-5 ovarian = tested on: OVCAR-5 ovarian
OVCAR-4 ovarian = tested on: OVCAR-4 ovarian
SK-OV-3 ovarian = tested on: SK-OV-3 ovarian
IGROV1 ovarian = tested on: IGROV1 ovarian
OVCAR-3 ovarian = tested on: OVCAR-3 ovarian
HS 578T breast = tested on: HS 578T breast
NCI/ADR-RES ovarian = tested on: NCI/ADR-RES ovarian

Structure (SMILES)	growth (SR leukemia)	growth (RPMI-8226 leukemia)	growth (OVCAR-8 ovarian)	growth (OVCAR-5 ovarian)	growth (OVCAR-4 ovarian)	growth (SK-OV-3 ovarian)	growth (IGROV1 ovarian)	growth (OVCAR-3 ovarian)	growth (HS 578T breast)	growth (NCI/ADR-RES ovarian)
NS(=O)(=O)c1cc(=O)[nH]c(=O)[nH]1	135%	118%	114%	112%	110%	108%	121%	116%	102%	109%
Clc1cccc(Cl)c1CSc1nc2ccccc2n2cccc12	71.9%	96.1%	104%	106%	70.4%	88.6%	76.4%	92.5%	113%	101%
CCCCCCCCCc1ccc(OC(C)=O)cc1	102%	91.8%	101%	105%	107%	119%	111%	108%	96.3%	119%
CCCCNc1ccc(-c2ccc(NCCCC)cc2)cc1	44.1%	61.8%	82.1%	90.3%	63.5%	94.5%	78%	67.8%	84.2%	79.3%
O=C(Oc1ccccc1Cl)c1ccc(Cl)cc1Cl	104%	98.9%	101%	109%	109%	99.6%	108%	107%	93.8%	103%
CC(=O)c1cccc(NS(=O)(=O)c2ccc(C)cc2)c1	36.6%	86.6%	90.1%	92.8%	79%	101%	62.8%	70.9%	86.9%	50.5%
CCOC(=O)CO	95%	110%	109%	105%	111%	109%	105%	125%	109%	109%
Cc1ccc2nc(-c3ccc(N=Cc4ccccc4O)cc3)sc2c1	88.8%	70.8%	87.5%	92.2%	78.6%	115%	64%	84.8%	102%	77.7%
Nc1cc2ccccc2c(O)c1O	0.498% (active)	12.7%	-69.9% (active)	76.1%	-97.7% (active)	79.3%	67.3%	-39.9% (active)	81.7%	55.3%
C/C(=N\Nc1ccc([N+](=O)[O-])cc1[N+](=O)[O-])c1ccc(Br)cc1	84.4%	93.1%	96.8%	123%	105%	108%	110%	99.7%	104%	106%
CCOc1ccc(NC(=S)N2CCC(CCCC3CCN(C(=S)Nc4ccc(OCC)cc4)CC3)CC2)cc1	95.2%	65.8%	92.2%	102%	85.1%	91.1%	94.5%	79.3%	85.3%	94%
CCCC(=O)c1cccs1	95.8%	105%	107%	100%	103%	103%	110%	107%	95.2%	101%
CN1CCCN(C(c2ccccc2)c2ccc(Br)cc2)CC1 (stereo not given)	4.87% (active)	84.1%	93.9%	92.6%	84.7%	81.5%	78.6%	69.9%	42.4%	79.1%
CCCCN(C=S)CCCC	91.9%	101%	95%	102%	112%	88.6%	107%	108%	97.1%	107%
COc1nc(Nc2cccc(C(F)(F)F)c2)nc(OC)n1	95%	94.7%	96%	116%	105%	97.9%	93.1%	103%	98.6%	104%
CC(O)C(F)(F)C(F)(F)C(F)(F)F (stereo not given)	97.6%	128%	110%	98.7%	103%	118%	114%	121%	105%	110%
NC(=O)OCCO	94.5%	104%	104%	107%	109%	105%	108%	102%	99.2%	105%
CSc1cnc2ccccc2n1	95.4%	109%	95.5%	101%	115%	97.2%	104%	107%	98.8%	103%
CC1(C)CC(=O)C=C(N)C1	108%	178%	97.1%	89.3%	91.7%	145%	101%	106%	77.9%	83.4%
Cc1ccc(OC(=O)c2ccccc2)cc1	102%	113%	101%	100%	114%	107%	132%	115%	141%	113%
Clc1ccc(-c2noc(/C=C\c3ccccc3)n2)cc1	97.8%	110%	98.7%	99.6%	102%	95.1%	96.3%	102%	119%	108%

Structure (SMILES)	growth (SR leukemia)	growth (RPMI-8226 leukemia)	growth (OVCAR-8 ovarian)	growth (OVCAR-5 ovarian)	growth (OVCAR-4 ovarian)	growth (SK-OV-3 ovarian)	growth (IGROV1 ovarian)	growth (OVCAR-3 ovarian)	growth (HS 578T breast)	growth (NCI/ADR-RES ovarian)
COc1cccc(C(=O)NNC(=O)c2cccc3ccccc23)c1	113%	105%	105%	125%	109%	100%	131%	121%	114%	107%
C=C1SC(=Nc2c(C)cccc2C)N(c2nc(Cl)nc(Cl)n2)C12CCCCC2	81.4%	99.8%	98.8%	118%	101%	99%	97.4%	101%	113%	105%
C#CC(O)c1ccccc1 (stereo not given)	106%	104%	103%	101%	105%	103%	108%	106%	107%	107%
O=C(CCl)Nc1ccccc1SCc1cc(Cl)cc2c1OCOC2	31.9%	94%	75.4%	101%	47.7%	80.8%	-43% (active)	26.1%	102%	101%
Nc1nc(N)nc(N2CCCCC2)n1	97.9%	101%	105%	102%	111%	106%	96%	105%	97.3%	110%
O=C(O)C1CSC(c2ccccc2)N1 (stereo not given)	115%	107%	106%	98.2%	111%	99.5%	105%	104%	88.4%	99.2%
CC(=O)N(CCCCCCN(C(C)=O)C(C)=O)C(C)=O	99.6% [100 µM]	107% [100 µM]	107% [100 µM]	110% [100 µM]	101% [100 µM]	114% [100 µM]	108% [100 µM]	113% [100 µM]	105% [100 µM]	105% [100 µM]
S=c1nc(-c2ccccn2)c(-c2ccccn2)n[nH]1	99.2%	112%	103%	111%	108%	112%	103%	107%	105%	102%
Cc1cccnc1NC1OC(=O)c2ccccc21 (stereo not given)	93.8%	106%	107%	106%	117%	94.6%	101%	107%	138%	103%
COC(=O)c1cccc([N+](=O)[O-])c1	99%	102%	107%	111%	130%	115%	111%	108%	102%	102%
OCC(O)COc1ccc(Cl)cc1Cl (stereo not given)	101%	102%	92.4%	101%	101%	91.7%	101%	110%	102%	110%
CC(C)OCC(CCl)OC(=O)Nc1ccccc1 (stereo not given)	117%	109%	97.9%	104%	101%	97.6%	105%	101%	114%	107%
O=C(CCCl)OCCOc1ccccc1	94.5%	53.6%	102%	109%	102%	100%	104%	104%	98.8%	106%
CCCCCCCCCCCCCCCCCCSC(=N)N	-13.5% (active)	61.7%	86.9%	83.2%	76.1%	83.3%	70.5%	89.5%	100%	81%
O=[n+]1ccn([O-])c2ccccc21	78.3%	78.9%	121%	93.1%	106%	109%	106%	101%	89.4%	103%
CCOC(=O)C(COS(C)(=O)=O)(COS(C)(=O)=O)C(=O)OCC	90.9%	110%	103%	105%	107%	104%	104%	106%	104%	103%
Nc1cccc2cccc(O)c12	58.5%	85.5%	86.7%	103%	83.1%	100%	76%	87.1%	82.1%	95.5%
O=C1C=Cc2ccccc2/C1=C/c1[nH]c(=O)[nH]c1O	33%	87.3%	45.4%	86.7%	41%	32.8%	33.2%	-32.3% (active)	-6.84% (active)	67.8%
C=CCc1cc(OC)c(OC)c(OC)c1	107%	110%	102%	99.2%	112%	114%	110%	93.1%	103%	105%
CCOS(=O)(=O)c1ccc([N+](=O)[O-])cc1	88.2%	106%	104%	103%	101%	111%	105%	106%	108%	105%
NC(=O)N1CCOCC1	89.8%	94.8%	103%	108%	103%	103%	113%	103%	113%	113%

Structure (SMILES)	growth (SR leukemia)	growth (RPMI-8226 leukemia)	growth (OVCAR-8 ovarian)	growth (OVCAR-5 ovarian)	growth (OVCAR-4 ovarian)	growth (SK-OV-3 ovarian)	growth (IGROV1 ovarian)	growth (OVCAR-3 ovarian)	growth (HS 578T breast)	growth (NCI/ADR-RES ovarian)
CC1CCC(C(C)(C)[N+](C)(C)C)CC1 (stereo not given)	94%	102%	100%	104%	98.9%	102%	115%	107%	100%	107%
Cc1[nH]nc(C(N)=O)c1[N+](=O)[O-]	84.7%	96.3%	108%	104%	122%	101%	115%	101%	87.7%	102%
COC(=O)c1ccccc1C(=O)c1c(C)cc(C)cc1C	79.6%	93.5%	101%	101%	99.9%	102%	98.5%	103%	100%	102%
O=C(Nc1c(Cl)cc(Cl)cc1Cl)ON=C1CCCCC1	98.4%	105%	104%	96.4%	108%	114%	109%	105%	99.3%	109%
CCc1ccccc1C(=O)N(CC)CC	96.3%	103%	105%	99.4%	108%	118%	103%	110%	110%	109%
O=C(O)Cc1ccc(Cl)cc1	44.8%	99.1%	97.7%	111%	107%	121%	109%	150%	99.6%	109%
COc1cc(C(=O)O)c(O)c(C(C)(C)C)c1	119%	106%	104%	99.2%	109%	103%	107%	104%	105%	106%
O=C(NC1CCCCC1)c1ccc(Cl)cc1	103%	105%	105%	99.5%	108%	114%	103%	102%	106%	101%
Cc1ccc(/C=N/NC(N)=S)s1	97.3%	100%	107%	104%	110%	111%	113%	105%	106%	109%
COCC(N)=O	98.3%	103%	108%	101%	120%	105%	114%	106%	103%	111%
Cc1cc(Cl)cc(Cc2cc(Cl)cc(C)c2O)c1O	1.17% (active)	-22.8% (active)	48.2%	69%	22.2%	51.5%	33.1%	-2.69% (active)	4.77% (active)	-10.7% (active)
N#Cc1ccc2nc[nH]c2c1	106%	108%	104%	108%	109%	109%	115%	102%	100%	110%
CC(=O)NC(O)C(Cl)Cl (stereo not given)	97.2%	95.8%	96.4%	97.2%	97.5%	-22.9% (active)	107%	74.5%	107%	98.5%
Nc1ncc([N+](=O)[O-])cn1	104%	98.6%	95.8%	102%	106%	106%	109%	104%	101%	105%
COc1ccc2c(ccc[n+]2C)c1	115%	85.4%	94.8%	99.9%	91.9%	107%	85.3%	82.7%	80.2%	106%
O=S(Cc1ccccc1)/C(=C/NC(=S)Nc1ccccc1)c1ccccc1 (stereo not given)	88.4%	103%	107%	99%	98.3%	91.4%	97.6%	105%	114%	98.4%
CCN(C(C)=O)c1ccc([N+](=O)[O-])cc1	97%	93.9%	99.2%	111%	113%	109%	107%	107%	99.8%	102%
CCN1CCCC(N2c3ccccc3Sc3ccccc32)C1 (stereo not given)	96.3%	95.5%	102%	106%	97.9%	111%	91.3%	98.5%	99.6%	99.7%
Cc1cc2c3ccc(C)[n+](C)c3ccc2n1C	15.4%	21.2%	30.3%	68.2%	62.6%	35.9%	54.7%	47%	38.6%	88.3%
